Source: PubChem BioAssay (NCATS)
The source made the active and inactive calls. The call rests on the fitted dose curve; in most records, active means well fitted curve in the direction sought with a large enough effect; inconclusive means small, poorly fitted or top-dose-only effect, or another doubt; inactive means no such curve, though single readings can be large or run the other way.

Assay: qHTS Counterscreen for compound interference against the NCATS DSHEA and TCM libraries (AID 1919978);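 further: compounds preincubated with 1 µM D-luciferin or buffer before detection reagent; % of control where 0% means no effect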
Conditions: firefly luciferase detection reagent interference, luminescence
Text: PI: Anton Simeonov Ph.D. Assay Development and Screening Technology Laboratory (ADST) National Center for Advancing Translational Sciences (NCATS), Rockville, MD National Institute of Health (NIH), Bethesda, Maryland Dietary Supplements and Natural Products have minor oversight of their safety and efficacy. We assembled a collection of Dietary Supplements and Natural Products (DSNP) as well as Traditional Chinese Medicinal (TCM) Plant extracts, which were screened against an in vitro panel of assays, including a liver cytochrome p450 enzyme panel, CAR/PXR signaling pathways, and P-gp transporter assays, to assess their activity. This pipeline facilitated the interrogation of Natural Product-Drug Interaction (NaPDI) through prominent metabolizing pathways. In addition, we compared the activity profiles of the DSNP/TCM substances with those of an approved drug collection. Many of the approved drugs have well-annotated mechanisms of action (MOA) while the MOAs for most of the DSNP and TCM samples remain unknown. Based on the premise that compounds with similar activity profiles tend to share similar targets or MOA, we clustered the library activity profiles to identify overlap with the NCATS Pharmaceutical Collection to predict the MOAs of the DSNP/TCM substances. Overall, we highlight four significant bioactivity profiles (measured by p-values) as examples of this prediction. To assess broad cytotoxicity, we employed screening against a HepG2 cell line. In addition, transporter-mediated drug interactions are utilized in the characterization of DDIs using a P-glycoprotein (P-gp) assays. To profile potential P-gp activity, a differential cell viability was measured against two cell lines: a parental KB-3-1 human cervical adenocarcinoma cell line and the drug-resistant subline KB-8-5-11 that overexpresses P-gp. […] To this end, we profiled both collections for potential CAR and/or PXR activity, employing a previously published 1536-well qHTS assay. […] Reference: [1] Lee TD, et al. A High-Throughput Screen of a Library of Therapeutics Identifies Cytotoxic Substrates of P-glycoprotein. Mol Pharmacol. Nov 2019;96(5):629-640. doi:10.1124/mol.119.115964
PROTOCOL TABLE (as described by Inglese J, Shamu CE and Guy RK. 2007) SEQUENCE No. (e.g., 1, 2, 3, etc.); […] (e.g., Cells, Incubation, Reagent, etc.); VALUE; DESCRIPTION. 1; Reagent; 4 uL; D-luciferin or buffer only, white solid-bottom Greiner plate. 2; Compounds and control; 16 nL; Kalypsis pintool (Wako USA). 3; Incubation; 15 min; room temperature. 4; Reagent; 4 uL; luciferin detection reagent. 5; Centrifuge; 1000 RPM; 15 sec. 6; Incubation; 30 min; room temperature. 7; Read; Luminescence; ViewLux plate reader. NOTES (numbers refer to Sequence numbers above) 1. To account for detection kit artifacts, compounds were counter-screened for interferences using previously described methods. Briefly, 4 uL of D-luciferin (final concentration 1 uM) or buffer (100 mM potassium phosphate) were dispensed into a 1536-well white solid-bottom medium binding plate. 2-3. Compounds (final concentration of 19.5 nM to 39.8 uM) and intraplate control PTC124 (final concentration range: 1.2 nM to 39.8 uM) were transferred (16 nL) via pintool (Wako Automation) and incubated (RT) for 15 min. 4-6. Next, 4 uL of reconstituted luciferin detection reagent was dispensed, and samples were centrifuged for 15 s at 1000 rpm and incubated (RT) for 30 min. 7. Plates were then read for luminescence intensity on a ViewLux detector. REFERENCES: [1] Inglese J, Shamu CE and Guy RK, Reporting data from high throughput screening of small molecule libraries, Nature Chemical Biology, 2007, 3(8): 438-441. doi.org/10.1038/nchembio0807-438. Auld DS, Southall NT, Jadhav A, Johnson RL, Diller DJ, Simeonov A, Austin CP, Inglese J. Characterization of chemical libraries for luciferase inhibitory activity. J Med Chem. 2008 Apr 24;51(8):2372-86. doi: 10.1021/jm701302v. Epub 2008 Mar 26. PMID: 18363348.
In the case of `O=C(/C=C/c1ccc(O)c(O)c1)O[C@H]1[C@H](O)C[C@](O)(C(=O)O)C[C@H]1OC(=O)/C=C/c1ccc(O)c(O)c1`, the max response is reported as -1.54% (inactive). In the case of `CC(C)=CCC[C@](C)(OC1OC(COC2OCC(O)C(O)C2O)C(O)C(O)C1O)[C@H]1CC[C@]2(C)[C@@H]1[C@H](O)C[C@@H]1[C@@]3(C)CC[C@H](OC4OC(CO)C(O)C(O)C4OC4OC(CO)C(O)C(O)C4O)C(C)(C)[C@@H]3CC[C@]12C` (stereo not given in full), the max response is reported as 4.44% (inactive). With `C=C1C[C@]23CC[C@H]4[C@@](C)(CCC[C@@]4(C)C(=O)O)[C@@H]2CC[C@@]1(O[C@@H]1O[C@H](CO)[C@@H](O)[C@H](O)[C@H]1O[C@@H]1O[C@H](CO)[C@@H](O)[C@H](O)[C@H]1O)C3` the max response was -1.97% (inactive). In the case of `CC(C)(O)[C@@H]1CC[C@](C)([C@@H]2[C@H](O)C[C@]3(C)C4C[C@@H](O[C@H]5O[C@@H](CO)[C@H](O)[C@@H](O)[C@@H]5O)C5C(C)(C)[C@H](O[C@H]6OC[C@H](O)[C@@H](O)[C@@H]6O)CC[C@]56CC46CC[C@@]23C)O1` (stereo not given in full), the max response is reported as 1.31% (inactive). With `CCCCCCCC/C=C\CCCCCCCCCCCC(=O)O` the max response was 1.35% (inactive). With `C[C@@H]1O[C@@H](OC[C@H]2OC(Oc3c(-c4ccc(O)c(O)c4)oc4cc(O)cc(O)c4c3=O)[C@H](O)[C@@H](O)[C@@H]2O)[C@H](O)[C@H](O)[C@H]1O` (stereo not given in full) the max response was -2.59% (inactive). In the case of `CCCCCCCCCC=O`, the max response is reported as 0.0179% (inactive). In the case of `CC1(C)CC[C@]2(C(=O)O)CC[C@]3(C)C(=CCC4[C@@]5(C)CC[C@H](O)[C@@](C)(CO)C5CC[C@]43C)[C@H]2C1` (stereo not given in full), the max response is reported as -0.0807% (inactive). With `CC1=CC[C@H](C(C)C)C=C1` the max response was 0.517% (inactive). For `CC1=C2[C@H]([C@@H](C)CC[C@@H]2/C=C(\C)C(=O)O)[C@@H](O)C1`, the max response was -1.15% (inactive). For `Cc1ccc(O)c(O)c1`, the max response was -0.684% (inactive). In the case of `O=C(O[C@@H]1Cc2c(O)cc(O)cc2O[C@@H]1c1ccc(O)c(O)c1)c1cc(O)c(O)c(O)c1`, the max response is reported as 2.25% (inactive). With `C=C/C(C)=C/C/C=C(\C)CCC=C(C)C` the max response was 2.78% (inactive). For `CC(C)c1ccc(C=O)cc1`, the max response was -3.36% (inactive). In the case of `O=C(O)c1ccccc1`, the max response is reported as -0.483% (inactive). With `CC(C)[C@H](C)CC[C@@H](C)[C@H]1CC[C@H]2[C@@H]3CC=C4C[C@@H](O)CC[C@]4(C)[C@H]3CC[C@]12C` the max response was 2.09% (inactive). With `O=C(/C=C/c1ccc(O)c(O)c1)O[C@@H]1C[C@](O)(C(=O)O)C[C@@H](O)[C@H]1O` the max response was 0.087% (inactive). In the case of `C=C(C)C1CC=C(C)C(O)C1` (stereo not given), the max response is reported as 4.01% (inactive). For `Cc1ncc(COP(=O)(O)O)c(C)c1O`, the max response was -1.84% (inactive). In the case of `CCCCCCCCCCCC(=O)O`, the max response is reported as 3.72% (inactive). In the case of `COc1ccccc1/C=C/C=O`, the max response is reported as -3.3% (inactive). For `COc1ccc(C(=O)O)cc1`, the max response was -1.54% (inactive). For `CCCCCC/C=C\CCCCCCCC(=O)O`, the max response was 0.217% (inactive). In the case of `C=C(C)C(CC=C(C)C)CC12CC(CC=C(C)C)C(C)(C)C(CC=C(C)C)(C(=O)/C(=C(\O)c3ccc(O)c(O)c3)C1=O)C2=O` (stereo not given), the max response is reported as 3.47% (inactive). In the case of `CC(=O)OC/C=C/c1ccccc1`, the max response is reported as 3.54% (inactive). In the case of `CCCCCCCC/C=C/CCCCCCCCCC(=O)O`, the max response is reported as -1.3% (inactive). With `COc1ccc(/C=C/c2cc(OC)cc(=O)o2)cc1` the max response was 0.752% (inactive). With `CCCCCCCCCCCCCCCCCCCCCC(=O)O` the max response was 3.78% (inactive). With `O=C(/C=C/c1ccc(O)c(O)c1)OC1[C@H](O)CC(O)(C(=O)O)C[C@@H]1O` (stereo not given in full) the max response was -1.19% (inactive). For `COc1ccc(-c2coc3cc(O[C@@H]4O[C@H](CO)[C@@H](O)[C@H](O)[C@H]4O)ccc3c2=O)cc1`, the max response was 3.05% (inactive). With `CCCCCCCC/C=C\CCCCCCCCCCCCCC(=O)O` the max response was -2.19% (inactive). With `C=C1CC[C@H](O)C/C1=C\C=C1/CCC[C@]2(C)[C@@H]([C@H](C)CC[C@H](C)C(C)C)CC[C@@H]12` the max response was -0.676% (inactive). With `CC(C)=CCCC(C)=CCCC(C)=CCCC=C(C)CCC=C(C)CCC=C(C)C` the max response was -1.5% (inactive). In the case of `O[C@@H]1[C@@H](O)[C@H](OC/C=C/c2ccccc2)O[C@H](CO[C@@H]2OC[C@H](O)[C@H](O)[C@H]2O)[C@H]1O`, the max response is reported as 4.06% (inactive). For `CC(C)=CCC[C@](C)(O[C@@H]1O[C@H](CO)[C@@H](O)[C@H](O)[C@H]1O)[C@H]1CC[C@]2(C)[C@@H]1[C@H](O)C[C@@H]1[C@@]3(C)CC[C@H](O)C(C)(C)[C@@H]3[C@@H](O[C@@H]3O[C@H](CO)[C@@H](O)[C@H](O)[C@H]3O[C@@H]3O[C@@H](C)[C@H](O)[C@@H](O)[C@H]3O)C[C@]12C`, the max response was 0.587% (inactive). For `O=C(O)CC(O)(C(=O)O)C(O)C(=O)O` (stereo not given), the max response was 1.8% (inactive). With `CC(C)=CCC[C@](C)(O[C@@H]1O[C@H](CO)[C@@H](O)[C@H](O)[C@H]1O)[C@H]1CC[C@]2(C)[C@@H]1[C@H](O)C[C@@H]1[C@@]3(C)CC[C@H](O)C(C)(C)[C@@H]3[C@@H](O[C@@H]3O[C@H](CO)[C@@H](O)[C@H](O)[C@H]3O)C[C@]12C` the max response was 2.82% (inactive). With `C=C1C[C@@]23CC[C@H]4[C@](C)(CCC[C@]4(C)C(=O)O[C@@H]4O[C@H](CO)[C@@H](O)[C@H](O)[C@H]4O)[C@@H]2CC[C@]1(O[C@H]1O[C@@H](CO)[C@H](O)[C@@H](O)[C@@H]1O)C3` the max response was 3.88% (inactive). In the case of `Oc1cc(O)c2c(c1)O[C@@H](c1cc(O)c(O)c(O)c1)[C@H](O)C2`, the max response is reported as -5.21% (inactive). For `C[C@@H]1CC[C@]2(C)CC[C@]3(C)C(=CC(=O)C4[C@@]5(C)CC[C@@H](O)[C@](C)(C(=O)O)C5CC[C@]43C)C2[C@H]1C` (stereo not given in full), the max response was 2.52% (inactive).
